# Measured values: PubChem BioAssay (Tox21)
# Records with an inconclusive call do not appear. Entries that show only a call come without a potency. Activity calls are given as the source filed them. Unless noted, calls come from the whole dose curve; as a rule, active = well fitted curve in the direction sought with a large enough effect in the repeat runs; inconclusive = weak or mixed curves; inactive = no such curve, though single readings can be large; an effect the other way counts as inactive or inconclusive.
# Assays:
# [1] = target: Progesterone receptor (Homo sapiens) (UniProt P06401); assay: qHTS assay to identify small molecule agonists of the progesterone receptor (PR) signaling pathway (AID 1346784; calls by dose curve; note: nearly all actives have a fitted effect of over 30% in size; note: potency is the fitted concentration of half-maximal effect)
# Progesterone receptor (Homo sapiens), sequence (P06401 whole entry, looked up): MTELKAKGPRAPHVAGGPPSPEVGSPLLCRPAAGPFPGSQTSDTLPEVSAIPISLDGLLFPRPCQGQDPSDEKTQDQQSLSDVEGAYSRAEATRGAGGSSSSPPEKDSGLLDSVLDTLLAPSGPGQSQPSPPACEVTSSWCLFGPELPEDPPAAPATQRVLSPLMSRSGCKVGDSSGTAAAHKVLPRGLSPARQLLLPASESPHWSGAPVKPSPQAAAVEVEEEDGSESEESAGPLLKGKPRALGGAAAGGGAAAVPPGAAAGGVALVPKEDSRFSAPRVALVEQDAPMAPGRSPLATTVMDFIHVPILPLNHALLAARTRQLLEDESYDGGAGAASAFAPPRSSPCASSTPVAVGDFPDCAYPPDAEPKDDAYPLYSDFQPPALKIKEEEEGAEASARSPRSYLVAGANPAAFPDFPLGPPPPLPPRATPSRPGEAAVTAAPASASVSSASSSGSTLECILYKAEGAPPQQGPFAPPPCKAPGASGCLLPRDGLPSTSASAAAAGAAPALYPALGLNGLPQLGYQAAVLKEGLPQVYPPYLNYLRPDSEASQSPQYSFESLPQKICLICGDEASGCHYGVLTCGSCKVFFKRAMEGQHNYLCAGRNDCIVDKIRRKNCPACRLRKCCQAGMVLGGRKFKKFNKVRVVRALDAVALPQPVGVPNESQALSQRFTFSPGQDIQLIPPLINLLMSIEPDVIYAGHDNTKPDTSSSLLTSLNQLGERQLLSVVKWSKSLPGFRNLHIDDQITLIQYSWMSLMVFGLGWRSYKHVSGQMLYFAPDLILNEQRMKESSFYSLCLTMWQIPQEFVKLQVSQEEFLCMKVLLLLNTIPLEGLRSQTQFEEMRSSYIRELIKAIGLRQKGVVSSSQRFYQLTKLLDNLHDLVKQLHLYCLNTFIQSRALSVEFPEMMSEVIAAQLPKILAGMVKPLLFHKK
# How it was run: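 Reporter assay, GripTite PR-UAS-bla HEK 293T cells: 16 hr exposure to DMSO-dissolved compounds at 37C, 5% CO2, in steroid-depleted (2% charcoal-stripped FBS) medium; beta-lactamase measured by FRET fluorescence.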
# [2] = target: Progesterone receptor (Homo sapiens) (UniProt P06401); assay: qHTS assay to identify small molecule antagonists of the progesterone receptor (PR) signaling pathway (AID 1346795; active = well fitted inhibition curve with a large enough effect in the signal ratio in the repeat runs, not every such curve was filed as active; the % refers to the signal ratio; note: potency is the fitted concentration of half-maximal effect)
# How it was run: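 Stimulus R5020 at 1 nM final; cells HEK293T PR-UAS-bla; medium with 2% charcoal-stripped FBS; compound exposure 16 hr at 37C, 5% CO2; detection by FRET beta-lactamase substrate, 2 hr, room temperature.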
# [3] = qHTS assay to identify small molecule antagonists of the progesterone receptor (PR) signaling pathway - cell viability counter screen (AID 1346798); note: series mostly up to about 92 µM; nearly all actives have a fitted effect of over 50% in size
# How it was run: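 In the same plates used for the beta-lactamase readout, cell viability of compound- and R5020-treated PR-UAS-bla HEK293T cells (16 hr, 37C) was assessed by CellTiter-Glo luminescence.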
# [4] = qHTS assay to identify small molecule agonists of the progesterone receptor (PR) signaling pathway - cell viability counter screen (AID 1346799; calls by dose curve; note: nearly all actives have a fitted effect of over 45% in size)
# How it was run: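 Multiplexed viability read: CellTiter-Glo luminescence, 30 min RT, following LiveBLAzer FRET measurement on PR-UAS-bla HEK293T cells exposed to compounds 16 hr.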
# [5] = qHTS assay to identify small molecule antagonists of the TGF-beta/Smad signaling pathway - cell viability counter screen (AID 1346824); note: nearly all actives have a fitted effect of over 50% in size
# How it was run: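 SBE-bla HEK 293T cells were plated overnight at 37 C, then given compounds in DMSO plus TGF-beta1 (added as 0.25 ng/mL solution) for 5 hr. After the bla read, CellTiter-Glo was added to the same wells and luminescence read after 30 min at room temperature.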
# [6] = qHTS assay to identify small molecule agonists of the TGF-beta/Smad signaling pathway - cell viability counter screen (AID 1346829); note: top concentration of the series differs between compounds; nearly all actives have a fitted effect of over 45% in size
# How it was run: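 In parallel with the Smad reporter read, viability of HEK 293T cells stably carrying SBE-bla is quantified by ATP luminescence following 5 hr compound treatment.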
# [7] = qHTS assay to identify small molecule agonists of the TGF-beta/Smad signaling pathway (AID 1346859; active = well fitted activation curve with a large enough effect in the signal ratio in the repeat runs, not every such curve was filed as active; the % refers to the signal ratio; note: series mostly up to about 77 µM)
# How it was run: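 Screening used HEK 293T SBE-bla cells at 4,000/well. Test agents: 5 hr, 37 C. Detection: FRET substrate, 2 hr RT, then excitation 405 nm with emissions at 460 and 530 nm.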
# [8] = Human pregnane X receptor (PXR) small molecule agonists, qHTS cell viability counter screen (AID 1346977); note: nearly all actives have a fitted effect of over 50% in size
# How it was run: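 In each well, the PXR reporter HepG2 line was checked for viability: CellTiter-Fluor reagent added 23hr post-dosing, fluorescence read after 1hr incubation at 37C.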
# [9] = target: Thyrotropin-releasing hormone receptor (Homo sapiens) (UniProt P34981); assay: qHTS assay to identify small molecule antagonists of the thyrotropin-releasing hormone receptor (TRHR) signaling pathway (AID 1346877; active = well fitted inhibition curve with a large enough effect in the repeat runs, not every such curve was filed as active; note: series mostly up to about 51 µM)
# Thyrotropin-releasing hormone receptor (Homo sapiens), sequence (P34981 whole entry, looked up): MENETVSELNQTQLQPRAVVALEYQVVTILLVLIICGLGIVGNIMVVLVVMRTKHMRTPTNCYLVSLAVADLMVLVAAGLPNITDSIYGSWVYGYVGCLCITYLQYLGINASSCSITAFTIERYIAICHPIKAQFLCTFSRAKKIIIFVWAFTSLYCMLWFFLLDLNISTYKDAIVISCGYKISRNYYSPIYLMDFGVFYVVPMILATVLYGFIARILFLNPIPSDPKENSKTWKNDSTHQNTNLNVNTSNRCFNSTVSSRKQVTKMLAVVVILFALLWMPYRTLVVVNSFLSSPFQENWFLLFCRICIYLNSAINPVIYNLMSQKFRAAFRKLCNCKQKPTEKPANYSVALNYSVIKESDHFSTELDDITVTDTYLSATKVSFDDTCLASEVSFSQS
# How it was run: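 TRHR-expressing HEK293 cells loaded with calcium dye for 2 h at 37 C; compounds pre-incubated 5 min at room temperature before TRH challenge at 1 nM final. Intracellular calcium fluorescence read kinetically for 3 min; 15 concentrations in triplicate.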
SMILES,Potency [1],Potency [2],Potency [3],Potency [4],Potency [5],Potency [6],outcome [7],Potency [8],Potency [9]
CCCN1C=CN(C)C1,inactive,inactive,inactive,inactive,inactive,inactive,inactive,inactive,
C=C[Si](OCCOC)(OCCOC)OCCOC,inactive,inactive,inactive,inactive,inactive,inactive,inactive,inactive,
Cc1ccc(C(C)(C)C)cc1,inactive,inactive,inactive,inactive,inactive,inactive,inactive,inactive,inactive
Clc1ccc(Sc2cc(Cl)c(Cl)cc2Cl)cc1,inactive,24.3 µM (active),inactive,inactive,inactive,inactive,inactive,inactive,inactive
C=CCNCC=C,inactive,inactive,inactive,inactive,inactive,inactive,inactive,inactive,inactive
CN(C)C,inactive,inactive,inactive,inactive,inactive,inactive,inactive,inactive,
IC(I)I,inactive,inactive,inactive,inactive,inactive,inactive,inactive,inactive,inactive
Cc1ccc(S(=O)(=O)NCl)cc1,inactive,inactive,inactive,inactive,inactive,inactive,inactive,inactive,
CC(C)(Oc1ccc(Cl)cc1)C(=O)O,inactive,inactive,inactive,inactive,inactive,inactive,inactive,inactive,
CC(C)=CCO,inactive,inactive,inactive,inactive,inactive,inactive,inactive,inactive,inactive
Cc1ccc(C(C)(C)C)c(O)c1,inactive,inactive,inactive,inactive,inactive,inactive,inactive,inactive,inactive
CC(=O)[C@H]1CC[C@H]2[C@@H]3CC=C4C[C@@H](O)CC[C@]4(C)[C@H]3CC[C@]12C,4.85 µM (active),inactive,inactive,inactive,inactive,inactive,inactive,inactive,
CC1(C)OC(=O)NC1=O,inactive,inactive,inactive,inactive,inactive,inactive,inactive,inactive,
C=CN1CCCC1=O,inactive,inactive,inactive,inactive,inactive,inactive,inactive,inactive,inactive
[Na+],inactive,inactive,inactive,inactive,inactive,inactive,inactive,inactive,
CC(C)[N+](C)(CCOC(=O)C1c2ccccc2Oc2ccccc21)C(C)C,inactive,inactive,inactive,inactive,inactive,inactive,inactive,inactive,inactive
Brc1nc2ccccc2s1,inactive,inactive,inactive,inactive,inactive,inactive,inactive,inactive,inactive
CCc1cccc2c3c([nH]c12)C(CC)(CC(=O)O)OCC3 (stereo not given),inactive,inactive,inactive,inactive,inactive,inactive,inactive,inactive,
CCO[Si](CCCNC(N)=O)(OCC)OCC,inactive,inactive,inactive,inactive,inactive,inactive,inactive,inactive,
c1ccc2ncccc2c1,inactive,inactive,inactive,inactive,inactive,inactive,inactive,inactive,inactive
c1ccc2cc3ccccc3cc2c1,inactive,inactive,inactive,inactive,inactive,inactive,inactive,inactive,
O=S1(=O)CCCO1,inactive,inactive,inactive,inactive,inactive,inactive,inactive,inactive,
O=C(O)c1ccc(O)cc1,inactive,inactive,inactive,inactive,inactive,inactive,inactive,inactive,inactive
C=CCCCCCCCCCC,inactive,inactive,inactive,inactive,inactive,inactive,inactive,inactive,inactive
FC(F)(F)C(Cl)Br (stereo not given),inactive,inactive,inactive,inactive,inactive,inactive,inactive,inactive,
C1COCCN1,inactive,inactive,inactive,inactive,inactive,inactive,inactive,inactive,
